In the supplement of paper PMC10849652:
The full data set covers some 8,800 targets. This sample favours those with a hit. About 0.5% of all pairs of compound and target were hits.

Experiments:
Experiment in all cases: log2 fold change, soluble protein after heating vs DMSO (PISA); higher = thermal stabilisation; K562 lysate, 10 uM; active = over 0.2 and 3.5 SD of the protein, either way, in both replicates (recomputed)
vemurafenib = compound: CCCS(=O)(=O)Nc1ccc(F)c(C(=O)c2c[nH]c3ncc(-c4ccc(Cl)cc4)cc23)c1F [vemurafenib]
Procedure, shortened: (§1)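 Soluble protein was defined as the supernatant remaining after 21,000xg for 90 min, following pooling of heated aliquots and adjustment to 0.5% NP-40 at 4°C. Before that, crude K562 extract at 1 mg/mL protein in PBS pH 7.4 with 1 mM MgCl2 was treated with 10 μM compound for 30 min and heated for 3 min across 48°C-58°C. Quantification used TMTpro 16plex LC-MS/MS with channel sums equalised, and values are log-two fold changes in thermal stability relative to solvent controls from duplicates.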

[1] = compound: CCCS(=O)(=O)Nc1ccc(F)c(C(=O)c2c[nH]c3ncc(Cl)cc23)c1F
Procedure, shortened: as §1

barasertib = compound: CCN(CCCOc1ccc2c(Nc3cc(CC(=O)Nc4cccc(F)c4)[nH]n3)ncnc2c1)CCOP(=O)(O)O [barasertib]
Procedure, shortened: as §1

[2] = compound: CC[C@@H]1C(=O)N(C)c2cnc(Nc3ccc(C(=O)NC4CCN(C)CC4)cc3OC)nc2N1C1CCCC1
Procedure, shortened: as §1

volasertib = compound: CC[C@@H]1C(=O)N(C)c2cnc(Nc3ccc(C(=O)N[C@H]4CC[C@H](N5CCN(CC6CC6)CC5)CC4)cc3OC)nc2N1C(C)C [volasertib]
Procedure, shortened: as §1

[3] = compound: CCn1c(C(=O)N(C2CC2)C2CC2)cc2c3c(ncn3C)c(Nc3cc(C)n(C)n3)nc21
Procedure, shortened: as §1

[4] = compound: CCn1cc(-c2ccnc3[nH]c(-c4cccc(CN(C)C)c4)cc23)c(-c2ccc(NC(=O)N(C)C)cc2)n1
Procedure, shortened: as §1

[5] = compound: CN1CCC(CNc2ccc3ncc(-c4cccc(OC(F)(F)F)c4)n3n2)CC1
Procedure, shortened: as §1

saracatinib = compound: CN1CCN(CCOc2cc(OC3CCOCC3)c3c(Nc4c(Cl)ccc5c4OCO5)ncnc3c2)CC1 [saracatinib]
Procedure, shortened: as §1

sotrastaurin = compound: CN1CCN(c2nc(C3=C(c4c[nH]c5ccccc45)C(=O)NC3=O)c3ccccc3n2)CC1 [sotrastaurin]
Procedure, shortened: as §1

alvocidib = compound: CN1CC[C@H](c2c(O)cc(O)c3c(=O)cc(-c4ccccc4Cl)oc23)[C@H](O)C1 [alvocidib]
Procedure, shortened: as §1

Tubastatin A = compound: CN1CCc2c(c3ccccc3n2Cc2ccc(C(=O)NO)cc2)C1 [Tubastatin A]
Procedure, shortened: as §1

[6] = compound: CNC(=O)C1=CC=CC=C1NC2=NC(=NC=C2Cl)NC3=C(C=C(C=C3)N4CCOCC4)OC
Procedure, shortened: as §1

defactinib = compound: CNC(=O)c1ccc(Nc2ncc(C(F)(F)F)c(NCc3nccnc3N(C)S(C)(=O)=O)n2)cc1 [defactinib]
Procedure, shortened: as §1

[7] = compound: CNc1nc(-c2ccc3c(N)n[nH]c3c2)cc(N2C[C@@H](C(=O)NC3CCCCC3)CC[C@H]2C)n1
Procedure, shortened: as §1

encorafenib = compound: COC(=O)N[C@@H](C)CNc1nccc(-c2cn(C(C)C)nc2-c2cc(Cl)cc(NS(C)(=O)=O)c2F)n1 [encorafenib]
Procedure, shortened: as §1

[8] = compound: COC(=O)[C@H](CCSC)NC(=O)C1=C(C=C(C=C1)NC[C@H](CS)N)C2=CC=CC=C2
Procedure, shortened: as §1

alisertib = compound: COc1cc(Nc2ncc3c(n2)-c2ccc(Cl)cc2C(c2c(F)cccc2OC)=NC3)ccc1C(=O)O [alisertib]
Procedure, shortened: as §1

[9] = compound: COc1cc2nc(-c3cc(F)ccc3O)nc(N[C@@H]3CNC[C@H]3C(C)(C)O)c2cc1OC
Procedure, shortened: as §1

gefitinib = compound: COc1cc2ncnc(Nc3ccc(F)c(Cl)c3)c2cc1OCCCN1CCOCC1 [gefitinib]
Procedure, shortened: as §1

Measured: log2 fold change

PEF1 (UniProt Q9UBV8)
inactive: vemurafenib -0.025 | [1] 0.015 | barasertib 0.189 | [2] 0.033 | volasertib 0.009 | [3] -0.001 | [4] -0.116 | [5] -0.043 | saracatinib -0.025 | sotrastaurin -0.016 | alvocidib 0.027 | Tubastatin A 0.097 | [6] 0.029 | defactinib 0.087 | [7] 0.029 | encorafenib 0.039 | [8] -0.034 | alisertib -0.017 | [9] 0.029 | gefitinib -0.02

PPP2R5C isoform 4 (UniProt Q13362)
Sequence of UniProt Q13362 (Q13362 whole entry, looked up): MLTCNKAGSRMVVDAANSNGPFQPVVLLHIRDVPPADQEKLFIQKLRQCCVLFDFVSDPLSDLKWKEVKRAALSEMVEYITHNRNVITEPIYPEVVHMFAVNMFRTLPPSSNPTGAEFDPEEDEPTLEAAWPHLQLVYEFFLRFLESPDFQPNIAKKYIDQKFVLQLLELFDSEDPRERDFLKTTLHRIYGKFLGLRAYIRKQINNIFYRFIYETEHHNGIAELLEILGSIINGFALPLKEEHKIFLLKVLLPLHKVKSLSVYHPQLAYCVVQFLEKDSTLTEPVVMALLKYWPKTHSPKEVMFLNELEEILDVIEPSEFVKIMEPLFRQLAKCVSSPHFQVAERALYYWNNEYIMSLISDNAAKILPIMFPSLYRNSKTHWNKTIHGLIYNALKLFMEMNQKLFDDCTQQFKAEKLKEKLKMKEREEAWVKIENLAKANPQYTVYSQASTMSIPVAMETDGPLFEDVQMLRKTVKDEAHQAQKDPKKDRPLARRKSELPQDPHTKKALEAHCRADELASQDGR
inactive: vemurafenib 0.029 | [1] 0.02 | barasertib -0.001 | [2] 0.018 | volasertib -0.002 | [3] 0.022 | [4] -0.02 | [5] -0.038 | saracatinib 0.017 | sotrastaurin -0.036 | alvocidib 0.059 | Tubastatin A -0.014 | [6] -0.022 | defactinib -0.01 | [7] -0.08 | encorafenib -0.03 | [8] -0.047 | alisertib -0.036 | [9] 0.009 | gefitinib -0.007

PKN1 isoform 2 (UniProt Q16512)
inactive: vemurafenib 0.013 | [1] 0.049 | barasertib -0.006 | [2] 0.013 | volasertib -0.009 | [3] 0.024 | [4] -0.055 | saracatinib 0.002 | sotrastaurin -0.143 | alvocidib -0.036 | Tubastatin A -0.056 | [6] -0.001 | defactinib -0.079 | [7] -0.003 | encorafenib 0.075 | [8] 0.116 | alisertib -0.009 | [9] -0.1 | gefitinib -0.005
active: [5] -0.483

PGRMC1 (UniProt O00264)
Sequence of UniProt O00264 (O00264 whole entry, looked up): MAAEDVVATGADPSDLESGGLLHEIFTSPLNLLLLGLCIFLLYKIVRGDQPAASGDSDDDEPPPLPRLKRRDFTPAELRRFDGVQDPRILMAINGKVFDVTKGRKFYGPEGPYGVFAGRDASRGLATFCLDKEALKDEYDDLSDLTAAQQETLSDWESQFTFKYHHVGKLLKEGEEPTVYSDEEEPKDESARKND
active: [8] -0.258
inactive: vemurafenib -0.009 | [1] -0.043 | barasertib 0.019 | [2] 0.015 | volasertib 0.008 | [3] 0.021 | [4] -0.045 | [5] 0.071 | saracatinib -0.017 | sotrastaurin -0.003 | alvocidib -0.026 | Tubastatin A 0.01 | [6] -0.022 | defactinib 0.02 | [7] -0.014 | encorafenib 0.006 | alisertib 0.006 | [9] 0.006 | gefitinib 0.03

PRKCSH (UniProt P14314)
Sequence of UniProt P14314 (P14314 whole entry, looked up): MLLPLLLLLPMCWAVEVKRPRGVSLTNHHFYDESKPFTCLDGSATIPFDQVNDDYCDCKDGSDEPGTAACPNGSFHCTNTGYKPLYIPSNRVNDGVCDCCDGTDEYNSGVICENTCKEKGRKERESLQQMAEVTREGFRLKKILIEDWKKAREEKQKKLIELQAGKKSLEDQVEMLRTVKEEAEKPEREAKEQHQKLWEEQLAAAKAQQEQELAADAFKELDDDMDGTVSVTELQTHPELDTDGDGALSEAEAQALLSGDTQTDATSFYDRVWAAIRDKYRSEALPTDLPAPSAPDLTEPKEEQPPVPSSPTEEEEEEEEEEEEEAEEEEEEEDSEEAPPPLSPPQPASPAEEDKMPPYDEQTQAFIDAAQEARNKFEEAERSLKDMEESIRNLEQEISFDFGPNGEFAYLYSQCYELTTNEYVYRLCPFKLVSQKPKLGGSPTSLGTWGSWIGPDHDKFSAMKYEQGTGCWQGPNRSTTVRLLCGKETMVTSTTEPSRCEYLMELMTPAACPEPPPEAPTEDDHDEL
inactive: vemurafenib 0.01 | [1] -0.009 | barasertib -0.009 | [2] 0.007 | volasertib 0.04 | [3] 0.025 | [4] 0.007 | [5] -0.003 | saracatinib 0.011 | sotrastaurin 0.018 | alvocidib 0.009 | Tubastatin A 0.039 | [6] -0.001 | defactinib -0.014 | [7] -0.035 | encorafenib -0.003 | [8] -0.036 | alisertib -0.006 | [9] 0.024 | gefitinib 0.024

PYURF (UniProt Q96I23)
Sequence of UniProt Q96I23 (Q96I23 whole entry, looked up): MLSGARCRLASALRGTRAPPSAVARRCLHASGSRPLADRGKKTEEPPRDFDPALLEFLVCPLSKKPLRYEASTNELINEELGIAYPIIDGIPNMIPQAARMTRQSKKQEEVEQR
inactive: vemurafenib -0.048 | [1] -0.003 | barasertib -0.049 | [2] 0.103 | volasertib 0.059 | [3] 0.042 | [4] -0.03 | [5] -0.002 | saracatinib -0.013 | sotrastaurin -0.034 | alvocidib 0.077 | Tubastatin A 0.041 | [6] 0.073 | defactinib 0.181 | [7] 0.019 | encorafenib 0.113 | [8] 0.027 | alisertib 0.007 | [9] -0.007 | gefitinib -0.038

PTP4A1 (UniProt Q93096)
inactive: vemurafenib -0.006 | [1] -0.029 | barasertib -0.041 | [2] 0.017 | volasertib 0.036 | [3] 0.019 | [4] 0.177 | [5] -0.05 | saracatinib 0.001 | sotrastaurin 0 | alvocidib 0.05 | Tubastatin A 0.033 | [6] 0.023 | defactinib 0.033 | [7] 0.023 | encorafenib 0.006 | [8] -0.006 | alisertib -0.056 | [9] -0.015 | gefitinib 0.049

POC5 (UniProt Q8NA72)
Sequence of UniProt Q8NA72 (Q8NA72 whole entry, looked up): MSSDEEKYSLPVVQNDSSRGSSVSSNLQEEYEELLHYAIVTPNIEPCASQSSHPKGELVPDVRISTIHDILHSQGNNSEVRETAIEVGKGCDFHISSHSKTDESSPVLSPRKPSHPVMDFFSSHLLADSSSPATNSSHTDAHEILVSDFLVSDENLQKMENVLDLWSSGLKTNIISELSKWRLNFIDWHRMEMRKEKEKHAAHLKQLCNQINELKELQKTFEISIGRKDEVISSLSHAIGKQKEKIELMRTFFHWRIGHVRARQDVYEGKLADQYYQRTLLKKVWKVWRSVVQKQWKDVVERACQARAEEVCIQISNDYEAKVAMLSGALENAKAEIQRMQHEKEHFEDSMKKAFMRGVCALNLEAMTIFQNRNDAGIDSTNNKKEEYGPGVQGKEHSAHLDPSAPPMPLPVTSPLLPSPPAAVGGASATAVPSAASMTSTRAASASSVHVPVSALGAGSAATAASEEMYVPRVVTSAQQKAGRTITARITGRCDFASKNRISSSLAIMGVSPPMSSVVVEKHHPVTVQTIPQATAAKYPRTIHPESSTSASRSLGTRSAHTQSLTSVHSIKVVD
inactive: vemurafenib -0.062 | [1] -0.049 | barasertib 0.014 | [2] 0.17 | volasertib 0 | [3] -0.045 | [4] 0.021 | [5] -0.011 | saracatinib -0.087 | sotrastaurin -0.046 | alvocidib -0.048 | Tubastatin A -0.046 | [6] 0.054 | defactinib 0.154 | [7] 0.06 | encorafenib 0 | [8] -0.048 | alisertib -0.018 | [9] -0.009 | gefitinib 0.042

PICALM (UniProt Q13492)
inactive: vemurafenib -0.004 | [1] -0.004 | barasertib 0.037 | [2] 0.04 | volasertib 0.014 | [3] 0.004 | [4] 0.098 | [5] -0.021 | saracatinib 0.009 | sotrastaurin -0.061 | alvocidib -0.021 | Tubastatin A 0.029 | [6] -0.032 | defactinib -0.037 | [7] -0.033 | encorafenib 0.042 | [8] 0.014 | alisertib 0.008 | [9] 0.017 | gefitinib 0.008

PSMB9 (UniProt P28065)
inactive: vemurafenib -0.105 | [1] 0.037 | barasertib 0.158 | volasertib 0.028 | [3] -0.06 | [4] -0.165 | [5] 0.027 | saracatinib 0.037 | sotrastaurin 0.018 | alvocidib -0.052 | Tubastatin A 0.076 | [6] 0.006 | defactinib 0.034 | [7] 0.31 | encorafenib -0.076 | [8] 0.027 | alisertib -0.04 | [9] 0.139 | gefitinib -0.016
active: [2] 0.335

PI4K2B (UniProt Q8TCG2)
inactive: vemurafenib -0.003 | [1] -0.006 | barasertib 0.023 | [2] 0.07 | volasertib -0.032 | [3] -0.062 | [4] 0.081 | [5] 0.121 | saracatinib -0.009 | sotrastaurin 0.132 | alvocidib -0.263 | Tubastatin A 0.12 | [6] -0.04 | defactinib -0.081 | [7] -0.057 | encorafenib 0.041 | [8] -0.005 | alisertib -0.068 | [9] -0.011 | gefitinib 0.107

PRMT5 (UniProt O14744)
Sequence of UniProt O14744 (O14744 whole entry, looked up): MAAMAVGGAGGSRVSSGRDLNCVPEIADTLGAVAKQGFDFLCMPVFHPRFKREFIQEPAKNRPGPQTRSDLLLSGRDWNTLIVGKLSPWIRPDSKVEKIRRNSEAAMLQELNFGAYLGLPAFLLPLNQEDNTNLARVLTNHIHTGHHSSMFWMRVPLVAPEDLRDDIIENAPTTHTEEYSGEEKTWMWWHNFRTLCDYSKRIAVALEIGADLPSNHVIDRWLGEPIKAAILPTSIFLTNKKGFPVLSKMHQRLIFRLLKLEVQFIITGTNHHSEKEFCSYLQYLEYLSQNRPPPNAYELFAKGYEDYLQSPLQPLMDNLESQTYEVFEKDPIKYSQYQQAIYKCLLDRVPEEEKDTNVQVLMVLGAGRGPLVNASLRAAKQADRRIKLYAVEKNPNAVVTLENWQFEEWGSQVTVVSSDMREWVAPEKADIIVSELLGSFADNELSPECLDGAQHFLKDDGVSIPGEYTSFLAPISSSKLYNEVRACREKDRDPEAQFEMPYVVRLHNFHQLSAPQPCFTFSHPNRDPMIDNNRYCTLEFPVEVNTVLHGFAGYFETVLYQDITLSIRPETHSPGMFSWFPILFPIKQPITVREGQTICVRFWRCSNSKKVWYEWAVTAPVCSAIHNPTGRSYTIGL
inactive: vemurafenib 0.006 | [1] -0.008 | barasertib -0.007 | [2] 0.02 | volasertib -0.007 | [3] -0.009 | [4] -0.067 | [5] 0.017 | saracatinib -0.032 | sotrastaurin 0.015 | Tubastatin A -0.009 | [6] 0.008 | defactinib -0.019 | [7] 0.013 | encorafenib -0.015 | [8] -0.099 | alisertib 0 | [9] 0.011 | gefitinib -0.023
active: alvocidib 0.318

PCBD2 (UniProt Q9H0N5)
Sequence of UniProt Q9H0N5 (Q9H0N5 whole entry, looked up): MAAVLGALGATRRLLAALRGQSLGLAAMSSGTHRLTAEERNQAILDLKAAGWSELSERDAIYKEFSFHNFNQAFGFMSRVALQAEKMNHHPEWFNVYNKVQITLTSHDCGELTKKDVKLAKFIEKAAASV
inactive: vemurafenib 0.004 | [1] -0.017 | barasertib 0.013 | [2] 0.018 | volasertib 0.016 | [3] 0.031 | [4] -0.237 | [5] 0.11 | saracatinib -0.05 | sotrastaurin 0.055 | alvocidib -0.124 | Tubastatin A 0.012 | [6] 0.01 | defactinib -0.045 | [7] -0.059 | encorafenib -0.008 | [8] -0.039 | alisertib 0.058 | [9] 0.031 | gefitinib 0.071

PUM1 isoform 3 (UniProt Q14671)
Sequence of UniProt Q14671 (Q14671 whole entry, looked up): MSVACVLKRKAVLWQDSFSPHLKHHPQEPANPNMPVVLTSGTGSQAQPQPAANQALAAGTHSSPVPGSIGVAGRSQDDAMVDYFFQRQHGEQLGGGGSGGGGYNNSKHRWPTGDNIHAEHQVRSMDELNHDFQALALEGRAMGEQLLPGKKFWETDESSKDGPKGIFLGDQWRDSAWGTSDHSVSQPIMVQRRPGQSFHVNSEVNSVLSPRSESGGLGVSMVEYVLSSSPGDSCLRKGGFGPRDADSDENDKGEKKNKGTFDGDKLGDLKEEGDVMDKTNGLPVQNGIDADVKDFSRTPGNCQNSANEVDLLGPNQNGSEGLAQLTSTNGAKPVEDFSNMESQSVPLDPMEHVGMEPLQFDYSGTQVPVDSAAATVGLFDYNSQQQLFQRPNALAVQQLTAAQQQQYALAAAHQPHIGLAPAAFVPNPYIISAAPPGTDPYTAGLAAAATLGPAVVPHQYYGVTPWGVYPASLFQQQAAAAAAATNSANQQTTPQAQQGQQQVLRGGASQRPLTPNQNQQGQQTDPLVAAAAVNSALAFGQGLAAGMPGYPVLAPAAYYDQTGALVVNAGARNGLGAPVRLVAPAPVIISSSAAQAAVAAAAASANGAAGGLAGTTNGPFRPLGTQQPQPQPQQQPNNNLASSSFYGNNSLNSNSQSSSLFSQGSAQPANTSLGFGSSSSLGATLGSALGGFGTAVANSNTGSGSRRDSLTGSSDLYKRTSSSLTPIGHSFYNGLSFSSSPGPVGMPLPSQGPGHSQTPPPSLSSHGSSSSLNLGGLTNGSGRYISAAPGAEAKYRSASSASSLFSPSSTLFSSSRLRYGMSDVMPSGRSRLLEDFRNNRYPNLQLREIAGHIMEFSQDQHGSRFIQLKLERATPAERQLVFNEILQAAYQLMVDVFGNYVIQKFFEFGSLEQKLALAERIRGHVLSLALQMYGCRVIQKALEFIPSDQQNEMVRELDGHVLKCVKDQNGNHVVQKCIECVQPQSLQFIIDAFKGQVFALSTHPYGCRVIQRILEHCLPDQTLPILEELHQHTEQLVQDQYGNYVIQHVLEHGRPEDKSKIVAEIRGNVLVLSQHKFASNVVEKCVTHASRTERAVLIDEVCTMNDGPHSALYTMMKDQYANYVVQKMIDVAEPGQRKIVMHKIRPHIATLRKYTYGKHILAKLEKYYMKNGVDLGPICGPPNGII
inactive: vemurafenib -0.07 | [1] 0.013 | barasertib 0.068 | [2] 0.031 | volasertib -0.063 | [3] 0.03 | [4] 0.045 | [5] -0.084 | saracatinib 0.039 | sotrastaurin 0.016 | alvocidib 0.02 | Tubastatin A -0.033 | [6] -0.017 | defactinib 0.017 | [7] -0.023 | encorafenib 0.008 | [8] 0 | alisertib 0.031 | [9] 0.017 | gefitinib -0.014

PPP3CA isoform 2 (UniProt Q08209)
inactive: vemurafenib -0.008 | [1] -0.037 | barasertib 0.025 | [2] 0.046 | volasertib -0.005 | [3] 0.032 | [4] 0.115 | [5] -0.182 | saracatinib 0 | sotrastaurin -0.005 | alvocidib 0.043 | Tubastatin A 0.017 | [6] 0.033 | defactinib 0.101 | [7] 0.01 | encorafenib 0.023 | [8] 0 | alisertib 0.061 | [9] -0.001 | gefitinib 0.09

PIGO (UniProt Q8TEQ8)
Sequence of UniProt Q8TEQ8 (Q8TEQ8 whole entry, looked up): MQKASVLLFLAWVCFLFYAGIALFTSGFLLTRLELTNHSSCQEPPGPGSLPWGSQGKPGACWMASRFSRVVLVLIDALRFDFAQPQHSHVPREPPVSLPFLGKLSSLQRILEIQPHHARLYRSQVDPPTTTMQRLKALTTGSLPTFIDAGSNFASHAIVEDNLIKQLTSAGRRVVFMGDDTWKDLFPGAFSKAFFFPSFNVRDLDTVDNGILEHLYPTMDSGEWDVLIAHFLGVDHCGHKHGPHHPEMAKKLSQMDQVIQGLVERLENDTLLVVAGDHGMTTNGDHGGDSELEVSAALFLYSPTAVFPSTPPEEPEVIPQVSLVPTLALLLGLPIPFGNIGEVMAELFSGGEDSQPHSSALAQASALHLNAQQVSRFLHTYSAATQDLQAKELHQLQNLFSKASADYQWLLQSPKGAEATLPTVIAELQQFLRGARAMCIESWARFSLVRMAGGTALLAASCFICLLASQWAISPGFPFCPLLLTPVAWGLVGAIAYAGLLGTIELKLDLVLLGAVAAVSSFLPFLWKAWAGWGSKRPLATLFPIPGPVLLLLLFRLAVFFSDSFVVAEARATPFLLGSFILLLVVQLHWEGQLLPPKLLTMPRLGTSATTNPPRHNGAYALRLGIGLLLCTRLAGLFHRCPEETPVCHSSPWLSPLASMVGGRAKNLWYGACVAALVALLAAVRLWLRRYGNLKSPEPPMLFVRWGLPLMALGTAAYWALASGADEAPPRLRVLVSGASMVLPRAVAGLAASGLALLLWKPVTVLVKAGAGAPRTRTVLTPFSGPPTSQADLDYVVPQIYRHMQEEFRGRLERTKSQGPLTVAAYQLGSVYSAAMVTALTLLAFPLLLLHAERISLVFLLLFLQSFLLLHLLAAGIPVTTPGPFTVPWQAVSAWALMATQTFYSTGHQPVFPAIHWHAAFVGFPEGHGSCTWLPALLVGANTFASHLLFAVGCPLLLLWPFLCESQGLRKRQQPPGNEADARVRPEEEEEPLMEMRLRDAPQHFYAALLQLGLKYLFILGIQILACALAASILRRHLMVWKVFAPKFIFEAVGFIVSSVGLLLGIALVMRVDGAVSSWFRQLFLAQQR
active: sotrastaurin -0.499
inactive: vemurafenib -0.112 | [1] 0.109 | barasertib 0.064 | [2] 0.013 | volasertib -0.069 | [3] -0.081 | [4] -0.029 | [5] -0.043 | saracatinib -0.013 | alvocidib 0.038 | Tubastatin A -0.112 | [6] -0.095 | defactinib 0.046 | [7] 0.143 | encorafenib 0.019 | [8] -0.121 | alisertib 0.061 | [9] -0.073 | gefitinib 0.013
